Data taken from PubChem BioAssay AID1159580 (chemical genetic matrix, 2015).
Where “and” joins values, the source holds several entries; their conditions need not be identical. Equal entries are not always repeated. Out of some 5,500 compounds screened, about 2,000 (36%) were called active. Another 18% or so got no clear call; they are omitted. The list shows a part of the results. Unmarked numbers belong to inactive results. Cut-off read from the data, not from the text of the source: active = normalized growth mostly below about 0.91 (no sharp cut-off); inconclusive = no clear call, values can overlap the other calls; inactive = mostly above about 0.92.

Assay: chemical genetic growth profiling, strain panel (AID 1159580);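 note: tested at 20 µM; growth read once vehicle control cultures reached saturation at 30 °C; 1 = growth at the plate median or of vehicle wells; lower values mean less growth of the strain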
Details: S. cerevisiae deletion strains, growth OD

In the case of `CC(=O)O[C@]1(C(C)=O)CCC2C3C[C@H](C)C4=CC(=O)CC[C@]4(C)C3CC[C@@]21C` (stereo partly drawn), the normalized growth (locus YAL021C, strain ccr4, hits give low values) is reported as 1, the normalized growth (locus YAL026C, strain drs2, hits give low values) is reported as 0.992 and the normalized growth (locus YAL030W, strain snc1, hits give low values) is reported as 0.968. The normalized growth (locus YBL061C, strain skt5, hits give low values) was 0.964, the normalized growth (locus YBR009C, strain hhf1, hits give low values) was 0.955 and the normalized growth (locus YBR021W, strain FUR4, hits give low values) was 0.993. It also gave a normalized growth (locus YBR023C, strain chs3, hits give low values) of 0.924, a normalized growth (locus YBR171W, strain sec66, hits give low values) of 0.95 and a normalized growth (locus YBR229C, strain ROT2, hits give low values) of 0.993. The normalized growth (locus YBR231C, strain swc5, hits give low values) was 0.971, the normalized growth (locus YBR279W, strain paf1, hits give low values) was 0.97 and the normalized growth (locus YCL011C, strain gbp2, hits give low values) was 0.931. For the same compound, the normalized growth (locus YCL016C, strain dcc1, hits give low values) was 0.916, the normalized growth (locus YCL029C, strain bik1, hits give low values) was 0.957 and the normalized growth (locus YCL061C, strain MRC1, hits give low values) was 0.965. It also gave a normalized growth (locus YCL069W, strain vba3, hits give low values) of 0.958, a normalized growth (locus YCR088W, strain abp1, hits give low values) of 0.961 and a normalized growth (locus YDL005C, strain med2, hits give low values) of 0.959. The normalized growth (locus YDL035C, strain GPR1, hits give low values) was 1.01, the normalized growth (locus YDL040C, strain nat1, hits give low values) was 0.971 and the normalized growth (locus YDL074C, strain BRE1, hits give low values) was 0.983. It also gave a normalized growth (locus YDL101C, strain DUN1, hits give low values) of 0.993, a normalized growth (locus YDL185W, strain tfp1, hits give low values) of 0.956 and a normalized growth (locus YDL192W, strain arf1, hits give low values) of 0.966. For the same compound, the normalized growth (locus YDR001C, strain nth1, hits give low values) was 0.97, the normalized growth (locus YDR069C, strain doa4, hits give low values) was 0.992 and the normalized growth (locus YDR101C, strain arx1, hits give low values) was 0.999. For the same compound, the normalized growth (locus YDR137W, strain rgp1, hits give low values) was 0.839 (active), the normalized growth (locus YDR150W, strain NUM1, hits give low values) was 0.99 and the normalized growth (locus YDR159W, strain sac3, hits give low values) was 0.971. For the same compound, the normalized growth (locus YDR162C, strain NBP2, hits give low values) was 0.993, the normalized growth (locus YDR195W, strain ref2) was 1.07 and the normalized growth (locus YDR297W, strain sur2, hits give low values) was 0.971. The normalized growth (locus YDR318W, strain mcm21, hits give low values) was 0.961, the normalized growth (locus YDR334W, strain swr1, hits give low values) was 0.96 and the normalized growth (locus YDR335W, strain msn5, hits give low values) was 0.971. The normalized growth (locus YDR388W, hits give low values) was 0.989, the normalized growth (locus YDR392W, strain spt3, hits give low values) was 0.635 (active) and the normalized growth (locus YDR502C, strain sam2, hits give low values) was 0.954. It also gave a normalized growth (locus YEL003W, strain gim4, hits give low values) of 0.987, a normalized growth (locus YEL037C, strain rad23, hits give low values) of 0.962 and a normalized growth (locus YEL061C, strain CIN8 (second series), hits give low values) of 0.97. For the same compound, the normalized growth (locus YEL061C, strain CIN8, hits give low values) was 0.991, the normalized growth (locus YER015W, strain faa2, hits give low values) was 0.969 and the normalized growth (locus YER016W, strain bim1, hits give low values) was 0.975. It also gave a normalized growth (locus YER110C, hits give low values) of 0.96, a normalized growth (locus YER111C, strain swi4, hits give low values) of 0.96 and a normalized growth (locus YER155C, strain BEM2 (second series), hits give low values) of 0.976. The normalized growth (locus YER155C, strain BEM2, hits give low values) was 0.98, the normalized growth (locus YER167W, strain BCK2, hits give low values) was 0.977 and the normalized growth (locus YFR010W, strain ubp6, hits give low values) was 0.981. It also gave a normalized growth (locus YGL078C, strain dbp3, hits give low values) of 0.982, a normalized growth (locus YGL086W, strain mad1, hits give low values) of 0.995 and a normalized growth (locus YGL167C, strain pmr1, hits give low values) of 0.948. The normalized growth (locus YGL173C, strain kem1, hits give low values) was 0.969, the normalized growth (locus YGL227W, strain vid30, hits give low values) was 0.969 and the normalized growth (locus YGL240W, strain doc1, hits give low values) was 0.98. For the same compound, the normalized growth (locus YGL248W, strain PDE1, hits give low values) was 0.992, the normalized growth (locus YGL253W, strain hxk2, hits give low values) was 0.91 and the normalized growth (locus YGR135W, strain pre9, hits give low values) was 0.912. For the same compound, the normalized growth (locus YGR252W, strain gcn5, hits give low values) was 0.926, the normalized growth (locus YHR013C, strain ard1, hits give low values) was 0.968 and the normalized growth (locus YHR027C, strain rpn1, hits give low values) was 0.984. For the same compound, the normalized growth (locus YHR030C, strain SLT2, hits give low values) was 0.997 and 0.999, the normalized growth (locus YHR079C, strain IRE1 (second series), hits give low values) was 0.979 and the normalized growth (locus YHR079C, strain IRE1, hits give low values) was 0.98. For the same compound, the normalized growth (locus YHR094C, strain hxt1, hits give low values) was 0.991, the normalized growth (locus YHR129C, strain ARP1, hits give low values) was 0.993 and the normalized growth (locus YHR142W, strain chs7, hits give low values) was 0.841 (active). It also gave a normalized growth (locus YHR200W, strain rpn10, hits give low values) of 0.982, a normalized growth (locus YIL066C, strain RNR3, hits give low values) of 0.991 and a normalized growth (locus YIL073C, strain SPO22, hits give low values) of 0.932. For the same compound, the normalized growth (locus YIL125W, strain kgd1, hits give low values) was 0.996, the normalized growth (locus YIR030C, strain dcg1, hits give low values) was 0.962 and the normalized growth (locus YJL092W, strain hpr5, hits give low values) was 0.964. For the same compound, the normalized growth (locus YJL095W, strain BCK1 (second series), hits give low values) was 0.953, the normalized growth (locus YJL095W, strain BCK1, hits give low values) was 0.961 and 1 and the normalized growth (locus YJL115W, strain asf1, hits give low values) was 0.969. For the same compound, the normalized growth (locus YJL129C, strain trk1, hits give low values) was 0.902, the normalized growth (locus YJL134W, strain LCB3, hits give low values) was 0.993 and the normalized growth (locus YJL154C, strain vps35, hits give low values) was 0.964. The normalized growth (locus YJL164C, strain tpk1, hits give low values) was 0.97, the normalized growth (locus YJL166W, strain qcr8, hits give low values) was 0.926 and the normalized growth (locus YJL168C, strain set2, hits give low values) was 0.985. For the same compound, the normalized growth (locus YJL187C, strain SWE1 (second series), hits give low values) was 0.985, the normalized growth (locus YJL187C, strain SWE1, hits give low values) was 0.976 and the normalized growth (locus YJR043C, strain POL32, hits give low values) was 1.03. It also gave a normalized growth (locus YJR066W, strain TOR1, hits give low values) of 0.958.
